From PubChem BioAssay (EPA / NIEHS)
“And” between values parts separate entries of the source, which are not always exact repeats. Equal values may be shown once. Results filed as inconclusive are left out. The source made the active and inactive calls. How the source made its calls, unless noted: active means hit-call score of the fitted dose curve at least 0.9, where 1 is the maximum; inactive means score below 0.9.

How the values were obtained:
TTR (gene 7276) = assay: CCTE_GLTED_hTTR_0.125uM: CCTE's human Transthyretin (hTTR) Inhibition Assay, with 0.125uM TTR, Great Lakes Toxicology and Ecology Division (GLTED) Lab (AID 2284431);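 further: hits lower the fluorescence signal relative to DMSO baseline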
Method in brief: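 Probe-displacement format: chemicals competing for the T4 site release ANSA from 0.125uM TTR during a 2 h incubation, measured by fluorescence at 380 excitation and 475 emission.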

[1] = tested on: Brachyury (BRA) Protein Expression, TBXT (gene 6862); assay: CCTE_Deisenroth_DEVTOX-GLR_Endo_BRA: CCTE's DevTox GLR-Endo Assay Evaluation of Brachyury (BRA) Protein Expression, Deisenroth Lab (AID 2284417)
Method in brief: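 Endpoint is the fraction of BRA reporter-positive cells over total nuclei, corrected by subtracting the 0.2% DMSO value. Chemicals (1 nM - 200 uM, 10 points) were dosed twice during 48 h differentiation of RUES2-GLR cells, read by imaging.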

[2] = CCTE_Deisenroth_DEVTOX-GLR_Endo_CellCount: Viability Assessment in CCTE's DevTox GLR-Endo Assay, Deisenroth Lab (AID 2284420)
Protocol: CCTE_Deisenroth_DEVTOX-GLR_Endo assay is a cell-based, multiplex-readout assay that uses RUES2-GLR, a human pluripotent cell line, with measurements taken at 48 hours after chemical dosing in a 384-well microplateCCTE_Deisenroth_DEVTOX-GLR_Endo_CellCount is 1 of 4 assay components calculated from the CCTE_Deisenroth_DEVTOX-GLR_Endo assay and it measures cell count. Using fluorescent nuclear staining, loss-of-signal activity can be used to understand changes in cell viability with fluorescent microscopy. It is designed to make measurements of nuclei counts as a surrogate for cell number, as detected with optical fluorescence microscopy by Perkin Elmer Harmony nuclei detection algorithm. To generalize the intended target to other relatable targets, this assay component is annotated to the cell cycle intended target family, where the subfamily is cytotoxicity.Data from the assay component CCTE_Deisenroth_DEVTOX-GLR_Endo_CellCount was analyzed as 1 assay endpoint. The endpoint the percent change in cell count relative to the 0.2% DMSO control in the CCTE_Deisenroth_DEVTOX-GLR_Endo assay. Furthermore, this assay endpoint can be referred to as a primary readout, because this assay has produced multiple assay endpoints where this one serves as a measure of cytotoxicity.
All assay protocols are aligned to the DevTox GLR-Endo assay workflow. Cells are seeded into 384-well microplates for 24 hours prior to initiating differentiation in defined media for a total duration of 48 hours. A total of two chemical exposures are administered in 24-hour intervals during the 48-hour differentiation period. At the assay termination point, cells are fixed and stained with a fluorescent dye demarcating the nucleus. High-content imaging is used to acquire brightfield and fluorescent channel images across 5 fields per well. Cell identification and mean biomarker fluorescence intensities are calculated with image analysis software to determine the total cell counts for viability assessment and the biomarker expression frequency for each lineage-dependent assay. […]

[3] = tested on: SRY-box transcription factor 17 (SOX17) Protein Expression, Deisenroth Lab, SOX17 (gene 64321); assay: CCTE_Deisenroth_DEVTOX-GLR_Pluri_SOX17: CCTE's DevTox GLR-Pluri Assay Evaluation of SRY-box transcription factor 17 (SOX17) Protein Expression, Deisenroth Lab (AID 2284427; active means hit-call score of the fitted dose curve at least 0.9, where 1 is the maximum)
Method in brief: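 Seed cells 24 h; differentiate 48 h, dosing at 0 and 24 h (1 nM - 200 uM); fix, stain nuclei, image 5 fields per well; count SOX17+ cells over total cells and subtract 0.2% DMSO control.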

[4] = tested on: SRY-box transcription factor 2 (SOX2) Protein Expression, Deisenroth Lab, SOX2 (gene 6657); assay: CCTE_Deisenroth_DEVTOX-GLR_Pluri_SOX2: CCTE's DevTox GLR-Pluri Assay Evaluation of SRY-box transcription factor 2 (SOX2) Protein Expression, Deisenroth Lab (AID 2284428)
Method in brief: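 SOX2 expression frequency is scored in a human pluripotent reporter line, RUES2-GLR, exposed to chemicals twice over 48 h. Imaging-based SOX2+ cell percentage is normalized as change versus 0.2% DMSO.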

[5] = tested on: Brachyury (BRA) Protein Expression, Deisenroth Lab, TBXT (gene 6862); assay: CCTE_Deisenroth_DEVTOX-GLR_Pluri_BRA: CCTE's DevTox GLR-Pluri Assay Evaluation of Brachyury (BRA) Protein Expression, Deisenroth Lab (AID 2284429; active means hit-call score of the fitted dose curve at least 0.9, where 1 is the maximum)
Method in brief: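 Percent BRA+ cells (BRA+ count over total cells) by high-content imaging of fixed RUES2-GLR cultures, corrected by 0.2% DMSO control. Cells received two doses over 48-hour differentiation, 1 nM–200 uM, n=4 experiments.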

[6] = CCTE_Deisenroth_DEVTOX-GLR_Pluri_CellCount: Viability Assessment in CCTE's DevTox GLR-Pluri Assay Evaluation of Total Cell Counts, Deisenroth Lab (AID 2284430)
Method in brief: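 Cytotoxicity readout: fluorescent nuclei counts by high-content imaging, expressed as percent change relative to 0.2% DMSO. Human RUES2-GLR pluripotent line differentiated 48 h, dosed twice at 24-h intervals across 1 nM - 200 uM (10 points).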

[7] = CCTE_Padilla_ZF_Score.Any: CCTE's 144 Hour Post-fertilization zebrafish Assay Score for Any Mortality or Malformation, Padilla Lab (AID 2284416)
Method in brief: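 Wild-type zebrafish embryos with chorions, one per well in 10% Hanks' from 6–8 hpf, dosed in sealed plates at 26 C, 14:10 h light:dark; rinsed at 5 dpf; blinded scoring at 6 dpf for death or malformation, versus DMSO.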

With O=C(O)c1ccccc1C(c1ccc(O)cc1)c1ccc(O)cc1 the AC50 (TTR (gene 7276)) was 3040 nM (active).
With C[C@@H]1C[C@H]2[C@@H]3CCC4=CC(=O)C=C[C@]4(C)[C@@]3(F)[C@@H](O)C[C@]2(C)[C@@]1(O)C(=O)COP(=O)(O)O the outcome [1] was “inactive”, the outcome [2] was “inactive” and the outcome [3] was “inactive”. For the same compound, the outcome [4] was “inactive”, the outcome [5] was “inactive” and the outcome [6] was “inactive”.
For FC(F)(I)C(F)(F)C(F)(F)C(F)(F)C(F)(F)C(F)(F)I, the AC50 [7] was 10 µM (active) and 3.34 µM (active).
In the case of OCCC(F)(F)C(F)(F)C(F)(F)C(F)(F)C(F)(F)C(F)(F)F, the AC50 [7] is reported as 28.6 µM (active).
With O=C(O)Cc1cc(I)c(Oc2cc(I)c(O)c(I)c2)c(I)c1 the AC50 (TTR (gene 7276)) was 10.4 nM (active).
For ClC1=C(Cl)C(Cl)(Cl)C(Cl)=C1Cl, the AC50 (TTR (gene 7276)) was 7090 nM (active).
In the case of CCCOC(=O)c1ccc(O)cc1, the AC50 (TTR (gene 7276)) is reported as 5010 nM (active).
In the case of C=C(C)C(=O)OCCC(F)(F)C(F)(F)C(F)(F)C(F)(F)C(F)(F)C(F)(F)F, the outcome [7] is reported as “inactive”.
With O=[N+]([O-])c1ccc(O)cc1 the AC50 (TTR (gene 7276)) was 6.47 µM (active) and 8.54 µM (active).
In the case of CC1=C(/C=C/C(C)=C/C=C/C(C)=C/C(=O)O)C(C)(C)CCC1, the AC50 [1] is reported as 8.08 µM (active), the AC50 [2] is reported as 4.43 µM (active) and the AC50 [3] is reported as 14.1 µM (active). For the same compound, the AC50 [4] was 0.576 µM (active) and the AC50 [5] was 12 µM (active).
In the case of NC(=O)N1C(=O)C(C(=O)c2cc(Cl)cs2)c2cc(F)c(Cl)cc21 (centres undefined), the AC50 (TTR (gene 7276)) is reported as 48.1 nM (active).
For CCc1ccc(CCOc2ccc(CC3SC(=O)NC3=O)cc2)nc1 (centres undefined), the AC50 (TTR (gene 7276)) was 392 nM (active).
With CCCCCCCCCCCCc1ccccc1S(=O)(=O)O the AC50 (TTR (gene 7276)) was 890 nM (active).
In the case of CC[C@H](c1ccc(O)cc1)[C@@H](CC)c1ccc(O)cc1, the AC50 (TTR (gene 7276)) is reported as 132 nM (active).
With CC(C)(C)c1ccc(O)c(C(C)(C)C)c1 the AC50 (TTR (gene 7276)) was 9980 nM (active).
For OCCC(F)(F)C(F)(F)C(F)(F)C(F)(F)C(F)(F)C(F)(F)C(F)(F)C(F)(F)F, the outcome [7] was “inactive”.
In the case of CC(O)CO (centres undefined), the outcome [1] is reported as “inactive”, the outcome [2] is reported as “inactive” and the outcome [3] is reported as “inactive”. The outcome [4] was “inactive”, the outcome [5] was “inactive” and the outcome [6] was “inactive”.
With NC(=O)N(O)[C@@H]1C=C[C@H](Oc2cccc(Oc3ccc(F)cc3)c2)C1 the AC50 (TTR (gene 7276)) was 439 nM (active).
For CCCCCCCCC(=O)O, the AC50 (TTR (gene 7276)) was 12400 nM (active).
With NCC(F)(F)C(F)(F)C(F)(F)C(F)(F)C(F)(F)C(F)(F)C(F)(F)F the outcome [7] was “inactive”.
